These results are taken from the supplement of paper PMC10849652.

Holding throughout (test): log2 fold change, soluble protein after heating vs DMSO (PISA); higher = thermal stabilisation; K562 lysate, 10 uM; active = over 0.2 and 3.5 SD of the protein, either way, in both replicates (recomputed)
Compound in experiment [1]: CC1=C2C(=CC=C1)N=C(N(C2=O)C3=CC=CC=C3C)CN4C=NC5=C(N=CN=C54)N
Summed up: (§1)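 K562 pellets were dounce-homogenised in PBS pH 7.4 containing 1 mM MgCl2, and the crude extract, at 1 mg/mL protein, was exposed to 10 μM compound for 30 min. Aliquots were heated for 3 min across 48°C-58°C, pooled, brought to 0.5% NP-40 at 4°C and spun at 21,000xg for 90 min, with the supernatant taken as soluble protein. TMTpro 16plex LC-MS/MS with equalised channel sums quantified that protein. Values are log-two fold changes in thermal stability relative to solvent controls, taken from duplicates.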

Compound in experiment [2]: Cc1sc2c(c1C)C(c1ccc(Cl)cc1)=N[C@@H](CC(=O)OC(C)(C)C)c1nnc(C)n1-2
Summed up:
as §1

Compound in experiment [3]: C1=CC=C(C=C1)[C@H](COC2=CC3=C(C=C2)NC(=O)N3)NC(=O)C4=CC=CN(C4=O)CC5=CC(=C(C=C5)F)F
Summed up: as §1

Compound in experiment [4]: CC1=C(SC2=C1C(=N[C@H](C3=NN=C(N32)C)CC(=O)N)C4=CC=C(C=C4)Cl)C
In short, it runs like this: as §1

Compound in experiment [5]: c1ccc([C@@H]2C[C@H]2NC2CCNCC2)cc1
Summed up:
as §1

Targets with a hit are over-represented here; the source holds about 8,800 in all. About 0.5% of all pairs of compound and target were hits. A number with no mark means an inactive call.

Sequence of UniProt O75367 (O75367 whole entry, looked up): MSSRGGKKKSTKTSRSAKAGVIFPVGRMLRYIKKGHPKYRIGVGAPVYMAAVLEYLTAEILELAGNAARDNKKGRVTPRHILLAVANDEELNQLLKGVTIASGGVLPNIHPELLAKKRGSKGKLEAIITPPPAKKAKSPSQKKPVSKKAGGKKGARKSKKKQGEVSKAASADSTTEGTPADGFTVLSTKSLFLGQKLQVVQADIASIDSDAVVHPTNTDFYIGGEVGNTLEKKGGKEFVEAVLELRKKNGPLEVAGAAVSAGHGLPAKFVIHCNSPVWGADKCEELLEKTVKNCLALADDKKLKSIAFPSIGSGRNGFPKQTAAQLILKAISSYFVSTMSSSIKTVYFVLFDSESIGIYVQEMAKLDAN
Sequence of UniProt Q9BT25 (Q9BT25 whole entry, looked up): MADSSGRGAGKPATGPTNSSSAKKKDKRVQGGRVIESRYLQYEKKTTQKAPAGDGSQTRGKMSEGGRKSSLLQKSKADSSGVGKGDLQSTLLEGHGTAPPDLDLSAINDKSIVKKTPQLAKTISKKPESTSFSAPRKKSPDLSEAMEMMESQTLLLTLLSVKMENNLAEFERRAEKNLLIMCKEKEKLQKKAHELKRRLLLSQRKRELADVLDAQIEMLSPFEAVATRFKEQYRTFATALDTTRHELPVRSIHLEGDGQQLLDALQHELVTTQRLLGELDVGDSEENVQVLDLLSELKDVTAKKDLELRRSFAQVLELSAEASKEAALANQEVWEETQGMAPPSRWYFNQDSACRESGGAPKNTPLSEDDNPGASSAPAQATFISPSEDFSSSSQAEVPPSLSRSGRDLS
Sequence of UniProt Q9Y573 (Q9Y573 whole entry, looked up): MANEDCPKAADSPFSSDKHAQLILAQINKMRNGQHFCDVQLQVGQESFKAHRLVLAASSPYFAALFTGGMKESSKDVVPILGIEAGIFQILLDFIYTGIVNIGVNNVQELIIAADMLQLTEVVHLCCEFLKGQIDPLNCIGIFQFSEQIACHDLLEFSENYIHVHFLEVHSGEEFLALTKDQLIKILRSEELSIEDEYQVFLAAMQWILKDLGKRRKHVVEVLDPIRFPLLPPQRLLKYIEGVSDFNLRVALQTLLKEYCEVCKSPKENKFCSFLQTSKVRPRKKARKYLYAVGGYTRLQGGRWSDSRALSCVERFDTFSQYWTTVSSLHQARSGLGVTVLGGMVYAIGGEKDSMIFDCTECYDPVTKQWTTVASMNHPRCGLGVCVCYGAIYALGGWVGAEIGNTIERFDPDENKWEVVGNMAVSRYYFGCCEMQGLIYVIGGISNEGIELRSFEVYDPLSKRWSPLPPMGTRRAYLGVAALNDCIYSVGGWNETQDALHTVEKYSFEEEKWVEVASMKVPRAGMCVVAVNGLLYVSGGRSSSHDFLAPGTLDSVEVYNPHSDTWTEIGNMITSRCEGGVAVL
Sequence of UniProt P22692 (P22692 whole entry, looked up): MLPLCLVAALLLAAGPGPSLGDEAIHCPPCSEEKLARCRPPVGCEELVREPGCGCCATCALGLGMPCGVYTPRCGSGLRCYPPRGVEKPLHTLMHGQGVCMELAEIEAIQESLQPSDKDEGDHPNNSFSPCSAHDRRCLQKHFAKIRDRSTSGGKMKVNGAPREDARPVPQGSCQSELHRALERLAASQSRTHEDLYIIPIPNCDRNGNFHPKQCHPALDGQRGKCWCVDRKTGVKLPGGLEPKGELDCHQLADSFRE
Sequence of UniProt P41229 (P41229 whole entry, looked up): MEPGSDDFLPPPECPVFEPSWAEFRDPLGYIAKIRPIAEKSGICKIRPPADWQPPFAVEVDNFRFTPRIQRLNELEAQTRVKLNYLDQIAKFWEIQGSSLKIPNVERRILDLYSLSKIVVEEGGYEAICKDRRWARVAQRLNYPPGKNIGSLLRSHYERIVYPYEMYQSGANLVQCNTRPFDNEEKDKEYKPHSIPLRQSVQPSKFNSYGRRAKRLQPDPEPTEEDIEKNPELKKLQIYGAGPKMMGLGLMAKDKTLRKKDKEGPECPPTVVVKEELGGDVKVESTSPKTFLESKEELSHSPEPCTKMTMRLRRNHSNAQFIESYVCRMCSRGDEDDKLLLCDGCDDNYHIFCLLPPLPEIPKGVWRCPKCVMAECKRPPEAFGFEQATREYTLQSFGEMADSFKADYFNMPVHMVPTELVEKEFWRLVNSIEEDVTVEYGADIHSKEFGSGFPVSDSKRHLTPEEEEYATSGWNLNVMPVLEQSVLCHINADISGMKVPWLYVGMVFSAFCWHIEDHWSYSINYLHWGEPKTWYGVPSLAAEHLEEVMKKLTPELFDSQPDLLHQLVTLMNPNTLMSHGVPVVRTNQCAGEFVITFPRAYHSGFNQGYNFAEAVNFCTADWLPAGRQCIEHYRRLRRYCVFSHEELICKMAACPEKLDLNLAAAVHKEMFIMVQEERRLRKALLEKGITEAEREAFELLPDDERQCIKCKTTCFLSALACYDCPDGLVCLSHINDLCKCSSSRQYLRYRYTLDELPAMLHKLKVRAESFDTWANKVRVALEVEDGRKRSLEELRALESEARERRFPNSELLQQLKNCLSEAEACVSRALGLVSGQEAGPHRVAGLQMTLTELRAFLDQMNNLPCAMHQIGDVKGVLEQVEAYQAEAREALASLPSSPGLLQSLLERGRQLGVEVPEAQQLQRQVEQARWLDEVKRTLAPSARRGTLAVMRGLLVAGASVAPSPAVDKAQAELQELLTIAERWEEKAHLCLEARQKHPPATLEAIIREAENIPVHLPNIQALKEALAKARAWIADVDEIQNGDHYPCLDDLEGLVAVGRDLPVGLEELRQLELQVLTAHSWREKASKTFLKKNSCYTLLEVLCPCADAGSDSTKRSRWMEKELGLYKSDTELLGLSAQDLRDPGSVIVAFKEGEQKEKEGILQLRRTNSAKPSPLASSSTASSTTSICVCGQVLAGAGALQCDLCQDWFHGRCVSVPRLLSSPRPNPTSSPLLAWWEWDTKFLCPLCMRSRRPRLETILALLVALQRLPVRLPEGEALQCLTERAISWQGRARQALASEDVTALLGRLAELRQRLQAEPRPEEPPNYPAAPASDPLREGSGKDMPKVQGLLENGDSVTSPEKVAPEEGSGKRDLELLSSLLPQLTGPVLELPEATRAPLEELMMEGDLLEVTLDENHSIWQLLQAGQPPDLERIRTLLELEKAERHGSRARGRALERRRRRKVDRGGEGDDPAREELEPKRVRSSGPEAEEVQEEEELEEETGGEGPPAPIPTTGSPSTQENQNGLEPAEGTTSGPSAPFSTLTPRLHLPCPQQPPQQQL
Sequence of UniProt P08236 (P08236 whole entry, looked up): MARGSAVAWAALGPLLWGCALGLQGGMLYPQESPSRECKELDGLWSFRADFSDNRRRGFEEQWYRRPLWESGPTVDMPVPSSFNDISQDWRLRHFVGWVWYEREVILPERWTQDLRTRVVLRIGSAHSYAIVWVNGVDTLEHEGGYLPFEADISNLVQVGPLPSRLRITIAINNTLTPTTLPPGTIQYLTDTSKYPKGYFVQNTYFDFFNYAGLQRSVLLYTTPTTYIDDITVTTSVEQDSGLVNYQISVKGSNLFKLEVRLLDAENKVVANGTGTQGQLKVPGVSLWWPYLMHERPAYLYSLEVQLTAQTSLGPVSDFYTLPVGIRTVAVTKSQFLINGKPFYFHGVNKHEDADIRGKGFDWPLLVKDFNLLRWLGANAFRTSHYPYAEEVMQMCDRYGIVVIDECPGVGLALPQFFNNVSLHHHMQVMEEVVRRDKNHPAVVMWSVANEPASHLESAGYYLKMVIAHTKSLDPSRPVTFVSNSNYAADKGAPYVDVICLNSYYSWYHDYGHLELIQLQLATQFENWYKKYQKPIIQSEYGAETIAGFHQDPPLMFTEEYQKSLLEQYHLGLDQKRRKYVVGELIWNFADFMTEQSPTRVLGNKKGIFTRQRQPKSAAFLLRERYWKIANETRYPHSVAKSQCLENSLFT
Sequence of UniProt Q8IWB1 (Q8IWB1 whole entry, looked up): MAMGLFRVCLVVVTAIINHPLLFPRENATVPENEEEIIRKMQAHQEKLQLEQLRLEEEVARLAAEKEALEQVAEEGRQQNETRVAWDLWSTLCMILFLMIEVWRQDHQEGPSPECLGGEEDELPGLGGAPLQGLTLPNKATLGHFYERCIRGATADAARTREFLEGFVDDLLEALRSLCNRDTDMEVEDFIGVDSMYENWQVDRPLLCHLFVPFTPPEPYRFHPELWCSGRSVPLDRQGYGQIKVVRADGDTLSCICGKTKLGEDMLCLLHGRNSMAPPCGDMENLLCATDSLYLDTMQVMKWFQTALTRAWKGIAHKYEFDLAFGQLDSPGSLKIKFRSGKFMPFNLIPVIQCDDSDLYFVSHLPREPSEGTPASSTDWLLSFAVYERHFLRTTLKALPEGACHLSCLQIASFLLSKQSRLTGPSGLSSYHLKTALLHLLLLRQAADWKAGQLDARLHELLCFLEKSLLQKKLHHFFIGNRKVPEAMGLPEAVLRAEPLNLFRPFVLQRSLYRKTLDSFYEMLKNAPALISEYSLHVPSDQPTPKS

Consider HYDIN (UniProt Q4G0P3), for which the log2 fold change is -0.069 in experiment [1] and -0.078 in experiment [2].
As for ITPR2 (UniProt Q14571), in experiment [2], the log2 fold change was -0.171.
Consider H2AFY (UniProt O75367), for which the log2 fold change was -0.035 in experiment [3]; 0.045 in experiment [4]; 0.026 in experiment [1]; 0.296 (active) in experiment [2]; -0.045 in experiment [5].
Take IGFBP4 (UniProt P22692): the log2 fold change in experiment [3] is 0.135; in experiment [4], -0.099; in experiment [2], -0.032; in experiment [5], -0.171.
With KDM5C (UniProt P41229), the log2 fold change in experiment [3] was -0.01; in experiment [4], 0; in experiment [1], 0.008; in experiment [2] it was -0.01; in experiment [5] it was 0.032.
As for HNRNPUL1 (UniProt M0R247), the results for the log2 fold change in experiment [3], in experiment [4] and in experiment [5] were 0.059, -0.014 and -0.044, respectively.
On to IPP (UniProt Q9Y573), for which the log2 fold change in experiment [1] is -0.009; in experiment [2], -0.099; in experiment [5] it was 0.02.
As for GUSB (UniProt P08236), the log2 fold change in experiment [3] was 0.035; in experiment [4] it was 0.022; in experiment [1] it was 0.016; in experiment [2], -0.051; in experiment [5] it was -0.313.
ITPRIP (UniProt Q8IWB1): the log2 fold change in experiment [2] is 0.054.
HAUS8 (UniProt Q9BT25): the log2 fold change in experiment [3] is 0.016; in experiment [4], -0.029; in experiment [1], 0; in experiment [2], 0.009; in experiment [5], 0.
